Test results: PubChem BioAssay AID686979 (National Center for Advancing Translational Sciences (NCATS), 2013)
Values joined by “and” are separate entries in the source; they are usually repeats but may differ in a detail not shown here. Equal values may be shown once. About 50,000 (12%) of roughly 420,000 compounds were called active. Not shown: some 26% with an inconclusive outcome. For the sample, actives were picked, then their nearest neighbours and some compounds at random. Values without a mark were called inactive. Calls follow the shape of the dose curve; as a rule, active = well fitted inhibition curve with a large enough effect; inconclusive = small, poorly fitted or top-dose-only effect; inactive = flat fitted curve, though single readings scatter.

Experiment: qHTS for Inhibitors of human tyrosyl-DNA phosphodiesterase 1 (TDP1): qHTS in cells in presence of CPT; also: nearly all actives have a fitted effect of over 55% in size
Conditions: chicken DT40 Tdp1-/-;hTDP1 cells + 20 nM CPT, ATP luminescence, 48 h; series mostly up to 46.2 µM; activity change, negative = growth inhibition: at the top concentration
In short: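 Chicken DT40 Tdp1-/- cells stably complemented with human TDP1 were seeded at 400 cells/well in medium containing 20 nM camptothecin, exposed to pin-transferred compounds, and grown at 37 °C for at least 48 hr. Viability was read as ATP luminescence.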
% is scaled to controls: 0 for no effect and ±100 for the full control effect; potency is read from the fitted curve at half-maximal effect.

Row | Compound | activity change, negative = growth inhibition | Potency
1 | CCOc1ccc(CNC(=O)c2ccc3nc(CC)c(CC)nc3c2)cc1OC | -29.6% | 
2 | NC(=O)CN1CCCC1c1ccc2c(c1)OCCO2 (stereo unspecified) | -5.42% | 
3 | O=C(OCC1OC(Oc2ccc(O)cc2)C(O)C(O)C1O)c1ccccc1 (stereo unspecified) | -20% | 
4 | Cc1noc(C)c1COc1ccccc1C(=O)N(C)CC(=O)Nc1cccc(F)c1 | -23.1% | 
5 | C[C@@H]1CN([C@H](C)CO)S(=O)(=O)c2ccc(C#C[C@@H](C)O)cc2O[C@@H]1CN(C)Cc1ccc(-c2ccccc2)cc1 |  | 11.6 µM (active)
6 | NC(=O)c1ccc(Nc2ccc3nonc3c2[N+](=O)[O-])cc1 | 0.436% | 
7 | O=C1N[C@@H](c2ccccc2)COC(=O)[C@H](Cc2ccc(F)cc2)C/C=C\C[C@@H]1CC(=O)N(CCO)Cc1ccccc1 |  | 23.1 µM (active)
8 | COc1cc(OC)cc(C(=O)NCCCn2ccnc2)c1 | 28.8% | 
9 | CCn1cc(/C=C(\NC(=O)c2ccc(C)cc2)C(=O)NCCN2CCOCC2)c2ccccc21 | -28.7% | 
10 | C[N+](C)(C)CCNC(=O)c1c[nH]c2ccccc12 | 2.23% | 
11 | Cc1ccc(S(=O)(=O)Nc2nc(N)n(-c3ccccc3)n2)cc1 | 1.91% | 
12 | O=C1C(=O)N(c2ccccc2)C(c2ccccc2)C1c1ccccc1 (stereo unspecified) | -1.33% | 
13 | CCOc1ccc(N(CC)S(=O)(=O)N2CCCC(C(=O)NCc3ccc(SC)cc3)C2)cc1 (stereo unspecified) |  | 23.1 µM (active)
14 | Cc1ccc(NC(=O)N2CCC(O)(c3cccnc3)CC2)cc1 | 3.12% | 
15 | CN1CCC(N(C)C(=O)c2ccc(Cl)c(S(=O)(=O)Nc3ccc(Cl)cc3)c2)CC1 | -15% | 
16 | O=C(c1ccc(Cl)c(S(=O)(=O)N2CCCCCC2)c1)N1CCN(c2ccc(O)cc2)CC1 |  | 18.4 µM (active)
17 | CCOC(=O)C(NC(=O)CC(C)C)(Nc1sc2c(c1C(N)=O)CCCC2)C(F)(F)F (stereo unspecified) | -15% | 
18 | O=C(COC(=O)c1cc(S(=O)(=O)N2CCOCC2)ccc1F)NC1CC1 | 13.6% | 
19 | N/C(Cc1ccc([N+](=O)[O-])cc1)=N\OC(=O)C1CCCCC1 | -20.7% | 
20 | CCCCC[C@@H]1C=C(C(=O)OCC)[C@H](c2ccccc2)N1S(=O)(=O)c1ccc(C)cc1 |  | 14.6 µM (active)
21 | COc1ccc(S(=O)(=O)N2CCOC23CCN(S(=O)(=O)c2ccc([N+](=O)[O-])cc2)CC3)cc1 |  | 11.6 µM (active)
22 | C=CCc1ccccc1OCC(=O)N/N=C/c1ccccc1OCC | -13.5% | 

Row | Compound | activity change, negative = growth inhibition | Potency
23 | CCn1ccnc1CNC(=O)CC1C(=O)NCCN1CCCc1ccccc1 (stereo unspecified) | 3.97% | 
24 | CCCC(=O)Nc1ncnc2c1ncn2[C@@H]1O[C@@H]2OP(=O)(O)OC[C@H]2[C@H]1OC(=O)CCC | 3.57% | 
25 | CCOc1ccc(NC(=O)C/C(C)=N/NC(=O)Cc2cccs2)cc1 | 17.8% | 
26 | Cc1cc(C)c2c(=O)[nH]c(SCC(=O)Nc3ccc(Br)cc3)nc2n1 | -23.8% | 
27 | CCOc1ccccc1NC(=O)NC1CCCCCCC1 | -7.99% | 
28 | c1ccc(C(=NNc2nc3ccccc3s2)c2ccccn2)cc1 |  | 0.164 µM (active)
29 | O=C(NCCCNC(=O)NC1CCCCC1)NC1CCCCC1 | -19.5% | 
30 | NC(=O)CSc1nnc(-c2cccc(S(=O)(=O)N3CCOCC3)c2)o1 | -6.32% | 
31 | COc1ccc(-c2csc3nc(-c4ccccc4F)oc(=O)c23)cc1OC |  | 18.4 µM (active)
32 | CC(C)=CCCC1(C)C=Cc2c(ccc3c2[nH]c2cc(O)c(C)cc23)O1 (stereo unspecified) |  | 16.4 µM (active)
33 | CCC(=O)N(Cc1ccccc1)c1ccccn1 | -1.38% | 
34 | COc1ccc(C)c(Cn2c(-c3nonc3N)nc3ccccc32)c1 |  | 2.59 µM (active)
35 | C=Cc1ccc(Cn2c(C(=O)OC)cc3sc(C)cc32)cc1 | 15.1% | 
36 | Cc1cc(C)c[n+](-c2nc3ccccc3nc2[N-]S(=O)(=O)c2cccs2)c1 | 5.23% | 
37 | CCN(CC)CCCN=Cc1c(O)n(-c2ccc(C)cc2)c(=O)c2ccccc12 | 2.69% | 
38 | NS(=O)(=O)c1ccccc1NC(=O)c1c(O)c2ccccc2[nH]c1=O | -1.4% | 
39 | Cc1ccc(S(=O)(=O)N2C[C@H]3C(=O)C[C@@H](c4cccc5ccccc45)N(S(=O)(=O)c4ccc(C)cc4)[C@H]3C[C@H]2c2ccc(Cl)cc2)cc1 | 1.73% | 
40 | CC1CCC(NC(=O)CNC(=O)c2ccc3ccccc3c2)CC1 (stereo unspecified) | -25.8% | 
41 | CN(C)c1ccc(/C=N/N(Cc2ccccc2)c2ccccc2)cc1 | 5.33% | 
42 | C=CCn1c(SCC(=O)CC(=O)OCC)nc2cc(C(=O)N3CCC(C(N)=O)CC3)ccc2c1=O | 22.1% | 
43 | NC(=O)c1cc(-c2cccnc2)nc2ccc(Br)cc12 | -19.6% | 
44 | Cc1cc(C)c2cc(CN(Cc3nnnn3Cc3ccc(F)cc3)C3CCCC3)c(=O)[nH]c2c1 |  | 14.6 µM (active)

Row | Compound | activity change, negative = growth inhibition | Potency
45 | CCn1c(SCC(=O)NC2CC2)nnc1-c1ccncc1 | 2.34% | 
46 | O=C(Nc1ccc2ccccc2c1)/C(=C\c1ccc2c(c1)OCO2)NC(=O)c1ccco1 | 1.81% | 
47 | Cc1ccc(S(=O)(=O)CC(=O)NC(C)c2ccccc2)cc1 (stereo unspecified) | 8.16% | 
48 | CS(=O)(=O)c1ccc(-c2nnn(CC(=O)Nc3ccc4c(c3)OCCO4)n2)cc1 | -0.0542% | 
49 | CCOC(=O)c1[nH]ncc1CN1CCCC(C(=O)c2ccc(OC)cc2C)C1 (stereo unspecified) | 9.78% | 
50 | O=Nc1c(O)cc(O)c2ccccc12 | 2.19% | 
51 | CCn1cc(NC(=O)Nc2ccc(OC)c(OC)c2)c(C(N)=O)n1 | 11.3% | 
52 | O=C1CC[C@@H](C(=O)N2CSC[C@@H]2C(=O)Nc2ccc(C(F)(F)F)cc2)N1 | -1.13% | 
53 | Cc1c(C(=O)NCCN(C)C)oc2ccc(S(=O)(=O)N3CCCC3)cc12 | 1.87% | 
54 | O=C(C1CCC1)N1CCN(c2ccccc2)CC1 | -15.3% | 
55 | Cc1ccc(Cl)cc1N(C)C(=O)C1CCCN(c2ncnc3onc(-c4ccc(F)cc4)c23)C1 (stereo unspecified) |  | 7.31 µM (active)
56 | CCCCCCCC(=O)OC(CN1CCCCCC1)CN1CCCC1=O (stereo unspecified) | 16% | 
57 | COc1ccccc1CN1CC2(CCN(S(=O)(=O)c3ccccc3)CC2)C1 | -28.8% | 
58 | CCOC(=O)c1nc(Nc2ccc(C(=O)OC)cc2)c2ccccc2n1 |  | 7.31 µM (active) and 16.4 µM (active)
59 | CCCCn1c(N)c(N(CCC(C)C)C(=O)CC2OC(=O)c3ccccc32)c(=O)[nH]c1=O (stereo unspecified) | -12.2% | 
60 | COc1ccc2oc(-c3ccc(C)c(NC(=O)c4sc5ccccc5c4Cl)c3)nc2c1 | -24% | 
61 | O=C(CSc1n[nH]c(=O)n1-c1ccccc1)Nc1ccccc1C(F)(F)F | -0.565% | 
62 | CC[C@]12c3[nH]c4cc(CCC(=O)N(C)C)ccc4c3CCN1C(=O)[C@@H](CC(=O)NCc1ccco1)C[C@@H]2C(=O)N1CCN(C(=O)c2ccco2)CC1 | -19% | 
63 | COc1ccc(-c2cc(C(=O)N3CCN(c4ccc(F)cc4)CC3)no2)cc1 | -2.11% | 
64 | CC(C)c1cc(C(=O)N/N=C/c2ccoc2)c(O)c(C(C)C)c1 | 11.1% | 
65 | COc1cccc(N2CC(C(=O)NCc3n[nH]c(=O)c4ccccc34)CC2=O)c1 (stereo unspecified) | -27.9% | 
66 | CCOC(=O)c1cccc(NC(=O)c2cc(CN3CCCC3)on2)c1 | -20.3% | 

Row | Compound | activity change, negative = growth inhibition | Potency
67 | O=C1N(Cc2ccc3c(c2)OCO3)c2ccccc2C1(O)c1c[nH]c2ccccc12 (stereo unspecified) |  | 18.4 µM (active)
68 | CCOC(=O)c1ccc(NC2Nc3cc(C)nn3S2)cc1 (stereo unspecified) | -0.261% | 
69 | CC(=O)c1cccc(-n2nnnc2SCC(=O)NNC(=O)C2CCCCC2)c1 | 7.58% | 
70 | CCCSc1nc2[nH]ncc2c(=O)[nH]1 | -6.23% | 
71 | CN(C)S(=O)(=O)c1cccc(NC(=O)COC(=O)/C=C/c2cccs2)c1 | 8.48% | 
72 | COCCn1c(C)cc(C(=O)CSc2nnc(C3CC3)n2C2CC2)c1C | -5% | 
73 | CCOC(=O)CSc1nnc(NC(=O)C2CC(=O)N(c3ccc(F)cc3)C2)s1 (stereo unspecified) | -2.28% | 
74 | COc1cc(C2C3=C(CCCC3=O)OC3=C2C(=O)CCC3)ccc1OCC(=O)Nc1ccccc1 | -1.46% | 
75 | CCCCc1nc(SCC(=O)Nc2nnc(C(C)C)s2)n[nH]1 | -21.8% | 
76 | Cc1ccc(N/C(N)=N/c2nc(C(F)(F)F)cc(C(F)(F)F)n2)cc1 | -9.78% | 
77 | CCN(CC)CCCNC(=O)COc1ccc2oc3c(c2c1)CCCC3 | -13.5% | 
78 | CC1=NN(c2ccc(Cl)c(C(=O)O)c2)C(=O)/C1=C/c1ccc(-c2ccccc2[N+](=O)[O-])o1 | 6.09% | 
79 | c1ccc(C2c3[nH]c4ccccc4c3CCN2Cc2cccn2-c2cccnc2)nc1 (stereo unspecified) | -17.5% | 
80 | CC(=O)c1c(C)[nH]c(C(=O)OCC(=O)Nc2sc3c(c2C#N)CCCC3)c1C |  | 16.4 µM (active)
81 | O=C(c1ccc(F)cc1)c1cn(Cc2ccc(F)cc2)c2cc3c(cc2c1=O)OCCO3 | -15.9% | 
82 | COCCNC(=O)c1ccc(-n2c(SCc3cccnc3)nc3ccccc3c2=O)cc1 | 2.47% | 
83 | OC(c1ccc(Cl)cc1)C(CN1CCOCC1)c1ccccc1 (stereo unspecified) | -26.3% | 
84 | CSCC(NS(=O)(=O)c1ccc(C)cc1)C(=O)O (stereo unspecified) | 10.7% | 
85 | COc1ccc2nc(SCC(=O)Nc3c(C)cc(C)cc3C)[nH]c2c1 | -17.4% | 
86 | CCc1c(O)nc(SCC(=O)N2CCCCC2)n(-c2ccccc2C)c1=O | -14.5% | 
87 | Cc1cccc(NC(=O)CN2CCN(C(=O)C3CCN(C(=O)/C=C/c4ccccc4)CC3)CC2)c1C |  | 16.4 µM (active)
88 | CCn1cc(CN2CCC(C(=O)Nc3cccc(-c4cccc(Cl)c4)c3)CC2)cn1 |  | 16.4 µM (active)

Row | Compound | activity change, negative = growth inhibition | Potency
89 | Cc1cc(N/N=C\c2ccc(Br)cc2)nc(-n2nc(C)cc2C)n1 |  | 1.64 µM (active)
90 | COC(C/C=C/C(=O)[C@@H](C)OCc1ccccc1)OC |  | 18.4 µM (active)
91 | O=C(CSc1cccc[n+]1[O-])c1ccc(-c2ccccc2)cc1 |  | 0.92 µM (active)
92 | Cc1ccc(/C=C/C(=O)OCC(=O)NCc2ccc(Cl)cc2)o1 | 1.25% | 
93 | CSc1c(SCc2ccccc2)cnn(Cc2ccccc2)c1=O | 4.13% | 
94 | CC(=O)c1c(-c2ccccc2)c2ccccc2[nH]c1=O | 14.5% | 
95 | CC(=O)c1cccc(NC(=O)CN2C(=O)c3cccnc3Oc3ccc(Cl)cc32)c1 |  | 18.4 µM (active)
96 | O=P(O)(O)OC[C@H](O)CO | -6.58% | 
97 | CCOc1ccccc1NC(=O)CN1CCN(S(=O)(=O)c2ccc(Br)cc2)CC1 | -28.6% | 
98 | COc1ccccc1NC(=O)C1=C(C)Nc2nc3ccccc3n2C1c1cccs1 (stereo unspecified) |  | 4.11 µM (active)
99 | CC(=O)NC(CC(=O)Nc1cccc(S(=O)(=O)N2CCCC2)c1)c1ccccc1 (stereo unspecified) | -0.692% | 
100 | Cc1ccc(NC(=O)c2ccco2)cc1 | 16.3% | 
101 | Cc1ccc(-n2nnnc2CNC(=O)c2ccccc2C)cc1C | -8.98% | 
102 | CC(C)N(C(=O)[C@H]1C[C@H](CC(=O)NC(C)(C)C)C(=O)N2CCc3c([nH]c4ccc(Cl)cc34)[C@]12C)C(C)C |  | 7.31 µM (active)
103 | O=C1c2ccccc2C(=O)C1C(=O)C1CC1 | -101% | 
104 | COc1ccccc1CN1CCCC(N2CCN(c3ccc(F)cc3)CC2)C1 (stereo unspecified) | -27.6% | 
105 | CO/N=C/c1cn(-c2ccc(Cl)cc2)nn1 | -1.57% | 
106 | O=C(NCCN1CCOCC1)/C(=C/c1ccc(F)cc1)NC(=O)c1ccccc1 | -3.57% | 
